Results taken from the supplement of paper PMC5641865, “A screen for kinase inhibitors identifies antimicrobial imidazopyridine aminofurazans as specific inhibitors of the Listeria monocytogenes PASTA kinase PrkA” (The Journal of Biological Chemistry, 2017).
Where a name gives a salt, the structure may show the parent alone. ± gives the standard deviation of the averaged measurements.

test system: Listeria monocytogenes 10403S; assay: growth inhibition relative to ceftriaxone-alone control; higher = stronger potentiation of ceftriaxone growth inhibition; conditions: 10 µM; ceftriaxone 1 ug/ml; 12 h
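Further: End-point A600 read in BHI broth at 37 °C with 2% DMSO, inhibition computed as (1 − OD with compound plus ceftriaxone ÷ OD with ceftriaxone only) × 100.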

SMILES | growth inhibition [%]
O=C(NOC[C@H](O)CO)c1ccc(F)c(F)c1Nc1ccc(I)cc1F | 78.4 ± 6.9
O=C1NCCc2[nH]c(-c3ccncc3)cc21 | 22.8 ± 14
CN1CCN(C2CCN(C(=O)Nc3cc(Oc4ccc(NC(=O)C5(C(=O)Nc6ccc(F)cc6)CC5)c(F)c4)ccn3)CC2)CC1 [Golvatinib (E7050)] | 48.7 ± 37
CCN1CCC(CC(=O)Nc2n[nH]c3nnc(-c4cccc(F)c4F)cc23)CC1 | 7 ± 6.8
COC(=O)Nc1ccc(-c2nc(N3CCOCC3)c3cnn(C4CCN(C(=O)OC)CC4)c3n2)cc1 | -59.1 ± 10
COc1cc2c(N3CCN(C(=O)Nc4ccc(OC(C)C)cc4)CC3)ncnc2cc1OCCCN1CCCCC1 [Tandutinib (MLN518)] | 32.3 ± 18
NS(=O)(=O)c1ccc(Nc2ncc(-c3ccccc3)o2)cc1 | 6.88 ± 6.9
CC(C)COC(=O)c1ccc2c(c1)/C(=C/Nc1ccc(S(N)(=O)=O)cc1)C(=O)N2 | -6.41 ± 14
C#Cc1cccc(Nc2ncnc3cc(OCCOC)c(OCCOC)cc23)c1 [Erlotinib HCl] | 18.6 ± 18
c1ccc(COc2ccc(Nc3ncnc4ccc(-c5ccco5)cc34)cc2)cc1 | -9.94 ± 12
COc1ccc2cc(-c3c(-c4ccncc4)nc(-c4ccc([S+](C)[O-])cc4)n3C)ccc2c1 (centres undefined) | 12 ± 0.7
CCn1cc(-c2ccnc3[nH]c(-c4cccc(CN(C)C)c4)cc23)c(-c2ccc(NC(=O)N(C)C)cc2)n1 | 26.7 ± 18
NS(=O)(=O)c1ccc(N/N=C2\C(=O)Nc3ccc(C(=O)NCCCn4ccnc4)cc32)cc1 | -3.24 ± 3.3
CCCN1CCC(c2ccc(Nc3nc(Nc4cc(F)ccc4C(N)=O)c4cc[nH]c4n3)c(OC)c2)CC1 | -8.21 ± 4.5
